Laboratory results as given in PubChem BioAssay AID1117319 (Southern Research Institute, 2015).
Where “and” joins values, the source holds several entries; their conditions need not be identical. Equal entries are not always repeated. Screen size: about 260,000 compounds; about 1,500 (0.58%) were called active. Another 5% or so got no clear call; they are omitted.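 The calls were made as follows: active = inhibition above a set limit at one or more doses, reproduced on every date tested; inconclusive = results disagree between test dates, or hit never tested in dose response; inactive = the rest.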 A selection follows. Entries with a potency or affinity are not part of this list.

Each molecule was assayed against Virion infectivity factor (Human immunodeficiency virus type 1 group M subtype B (isolate BH10)) + Virion infectivity factor (Human immunodeficiency virus type 1 group M subtype B (isolate BRU/LAI)) + Virion infectivity factor (Human immunodeficiency virus type 1 group M subtype B (isolate PCV12)) + Virion infectivity factor (Human immunodeficiency virus type 1 group M subtype B (isolate HXB2)) + DNA dC->dU-editing enzyme APOBEC-3G (Homo sapiens) (UniProt P69720+P69721+P69722+P69723+Q9HC16) (assay: HIV-1 Vif–A3G interaction blockers – biochemical, TR-FRET, GST-Vif 1-94, biotin-A3G peptide, dose response retest, primary screen (AID 1117319;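 also: Vif residues 1-94 fused to GST binding biotinylated APOBEC3G peptide 110-148; 0% = full assay without inhibitor and 100% = GST in place of GST-Vif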)). Conditions: TR-FRET GST-Vif / biotin-A3G peptide binding; hits give high values.

inhibition, inactive:
OCCNC(=S)Nc1ccc(Cl)c(Cl)c1 1.22%
COc1ccc(C2CC(=O)N3CN(c4ccc(C)c(Cl)c4)CSC3=C2C#N)cc1OC (centres undefined) 13%
COc1ccc(OC)c(C2CC(=O)N3CN(c4ccc(C)c(Cl)c4)CSC3=C2C#N)c1 (centres undefined) 6.54%
C=CC1=CCN(S(=O)C(C)(C)C)[C@@H]1CCO (some centres undefined) -5.14%
O=C(NNS(=O)(=O)c1ccccc1)c1ccc(O)cc1 12.2%
C=CCN(C(=O)c1ccccn1)C(C(=O)NCc1ccccc1)c1ccccc1F (centres undefined) 6.79%
CCOC(=O)C1CCN(C(c2ccc(OC)c(OC)c2)c2sc3nc(C)nn3c2O)CC1 (centres undefined) -0.48%
Cc1nc2sc(C(c3cccs3)N3CCC(C(N)=O)CC3)c(O)n2n1 (centres undefined) 4.3%
COc1ccccc1/C=C/C=N/NC(=O)c1ccco1 -2.59%
COC(=O)c1cc(CSc2nc3ccccc3[nH]2)oc1C -2.28%
CCCN(CCC)C(=O)c1ccc2c(c1)OCO2 14.8%
CCN(C(=O)CCS(=O)(=O)c1ccc(Br)cc1)c1ccc2c(c1)OCO2 27.3%
COc1ccc(S(=O)(=O)NCC(=O)NCc2cc(=O)n(C)c(=O)n2C)cc1 -1.92%
O=c1[nH]c2ccccc2n2c(C(F)(F)F)nnc12 -5.29%
O=c1[nH]c2ccccc2n2c(-c3ccncc3)nnc12 4.55%
Cc1sc(N(C(=O)CCc2ccccc2)c2ccc(C(=O)O)cc2)nc1-c1ccccc1 -5.7%
COc1ccc(C(=O)NCCS(=O)(=O)NC2CCCC2)cc1 -8.13%
CCOC(=O)c1c(C)[nH]c(C(=O)Cn2c(=O)oc3ccccc32)c1C -6.81%
CC(=O)Cn1c(=O)oc2ccccc21 0.93%
Cc1ccccc1CS(=O)(=O)Cc1ccc(C(=O)NCCCN2CC(C)CC(C)C2)o1 (centres undefined) 28%
COc1ccc(S(=O)(=O)NCCSCc2ccco2)cc1 24%
Cc1ccc(S(=O)(=O)NCCSCc2ccco2)cc1 -0.39%
O=C1NC[C@@H](Cc2cccc3ccccc23)N(CC2CCCCC2)C1=O 5.43%
COc1ccc(/C=C2\C(=O)NCC(=O)N2Cc2ccccc2)cc1 -2.05%
CC1=C/C(=N\OS(=O)(=O)c2ccccc2)C(C)=CC1=O 19.9%
CC1=CC(=O)C=C(C)C1=NOS(=O)(=O)c1ccccc1 9.66%
Cc1cccc(NS(=O)(=O)c2nnc(NC(=O)CC(C)C)s2)c1 -2.78%
C=CCn1c(C)cc(-c2csc(NCC)n2)c1C 32.5%
CCCn1c(C)cc(-c2csc(N)n2)c1C 11.8%
COc1ccc(N2C3=C(CC4=C2CC(C)(C)CC4=O)C(=O)CC(C)(C)C3)cc1 24.6% and 5.22%
COc1ccc(-n2ccc(=O)c3c2CCCC3=O)cc1 9%
Nc1cc(=O)[nH]c(SCc2ccc(Cl)cc2Cl)n1 -1%
CCN(CC(=O)Nc1ccccc1C(F)(F)F)C(=O)Cn1c(=O)cnc2ccccc21 -3.46%
O=c1[nH]c2sc3c(c2c2nncn12)CCCC3 24.3%
Cc1nc2sc3c(c2c(=O)o1)CCC3 11.5%
Cc1cccnc1NC(=O)c1ccc(S(=O)(=O)N2CCCCCC2)cc1 -2.42%
Cc1ccc(CN2CCC[C@]3(N[C@H](c4ccc(C(F)(F)F)cc4)[C@@H]4C(=O)N(Cc5ccccc5)C(=O)[C@@H]43)C2=O)cc1 5.48%
Nc1nc2cc(S(=O)(=O)N3CCOCC3)ccc2o1 -2.39%
CCn1c2ccccc2c2nc3cc(S(=O)(=O)N4CCOCC4)ccc3nc21 2.64%
O=C(OCn1nnc2ccccc2c1=O)c1cccnc1Cl 0.6%
COc1nc(NCCC2=CCCCC2)nc(OC)n1 -1.44%
CCOC(=O)N1CCN(C(=O)c2cc(C)no2)CC1 -3.25%
CC(=O)N/C(=C\c1ccccc1)C(=O)OCC(=O)N(CC(C)C)c1c(N)n(Cc2ccccc2)c(=O)[nH]c1=O 4.02%
Cc1csc(NC(=O)CSc2nncn2C)n1 7.24%
CC(C)CC(=O)Nc1ncc([N+](=O)[O-])s1 8.92%
COc1ccc(C(=O)OCC(=O)Nc2ncc([N+](=O)[O-])s2)cc1OC 5.33%
O=C(COC(=O)c1cccc([N+](=O)[O-])c1)Nc1ncc(Br)s1 1.23%
C=CCn1c(SCC(=O)NCc2ccc3c(c2)OCO3)nc2scc(-c3ccccc3)c2c1=O -40.6%
Cc1ccsc1C(=O)Nc1nc2ccccc2[nH]1 -12.8%
COc1ccc(NC(=O)C2(c3ccc(NC(=O)c4ccc(OC)c(OC)c4)cc3)CCCC2)cc1 0.05%
O=C(Nc1ccc(Br)cn1)C1CCCN1S(=O)(=O)c1ccccc1 (centres undefined) 4.08%
CC1=CCC2C(=O)N(c3nc4ccccc4n3C)C(=O)C2C1 (centres undefined) 24.7%
Cc1cccc(N2C(=O)CC(N(O)c3ccccc3)C2=O)c1 (centres undefined) 3.45%
O=C(/C=C/c1cccs1)N1CCN(c2ccccc2)CC1 -0.91%
O=C(/C=C/c1cccs1)N1CCN(c2ccc(F)cc2)CC1 3.81%
COC(=O)CC1C(=O)NCCN1C(=S)NC(=O)c1ccccc1[N+](=O)[O-] (centres undefined) 13.4%
COc1ccc2c(c1)c(=O)oc1cc(OCC(=O)N3CCCC(C)C3)ccc12 (centres undefined) -1.48%
COc1ccc2c(c1)c(=O)oc1cc(OCC(=O)NC3CC3)ccc12 -2.02%
CCCOC(=O)c1ccc(NC(=O)c2ccccc2[N+](=O)[O-])cc1 -4.31%
CCN(CC)S(=O)(=O)c1ccc(C(=O)OC2CCCCC2CN(C)C)cc1 (centres undefined) -1.05%
COc1ccc(CCNS(=O)(=O)CCNC(=O)c2ccccc2)cc1 -6.03%
CC(/C=C/c1ccc(Cl)o1)=C\C(=O)O 27.4%
CC(/C=C/c1ccc(C)o1)=C\C(=O)O 2.74%
O=C1C2C3CCC(C3)C2C(=O)N1CNc1ccccc1 (centres undefined) -1.35%
Cc1ccc2[nH]c(=O)c(CN(C(=O)c3cccc([N+](=O)[O-])c3)C(C)(C)C)cc2c1 -6%
CN(Cc1ccccc1)S(=O)(=O)c1ccc(Cl)c(C(=O)NCCCN2CCOCC2)c1 -5.26%
CC1(OC(=O)CCc2ccccc2)C(=O)C=C2C=C(c3ccc(C#N)cc3)N(C(CO)CO)C=C2C1=O (centres undefined) 0.31%
CC1(OC(=O)CCc2ccccc2)C(=O)C=C2C=C(c3ccc(C#N)cc3)N(CC3CC3)C=C2C1=O (centres undefined) -1.42%
CC(C)CN1C=C2C(=O)C(C)(OC(=O)C3CCCC3)C(=O)C=C2C=C1c1ccsc1 (centres undefined) 28.7%
CC1(OC(=O)C2CCCC2)C(=O)C=C2C=C(c3ccsc3)N(C(CO)CO)C=C2C1=O (centres undefined) 15.2%
COc1ccc(-c2ccc(SCC(=O)N3CCOCC3)nn2)cc1OC 2.85%
COc1ccccc1OCCCC(=O)Nc1nnc(C2CCCO2)s1 (centres undefined) -0.39%
Cc1nn2c(=S)[nH]nc2[nH]c1=O 14.1%
Cc1n[nH]c(=S)n(/N=C/c2cccs2)c1=O -1.81%
COC(=O)[C@H]1C[C@@H]1[C@H](NC(=O)[C@H]1C[C@@H]1[C@H](NC(=O)OCc1ccccc1)c1ccccc1)c1ccccc1 25.9%
COC(=O)[C@H]1C[C@@H]1[C@H](NC(=O)OCc1ccccc1)c1ccccc1 -8.43%
Cc1ccc2cc3cc(C(=O)NCCCN4CCCC4)oc3nc2c1 -1.36%
O=C(O)C1=NN(c2ccccc2)C(=O)C1 13.7%
CC1=NN(c2cc(Cl)c(S(=O)(=O)O)cc2Cl)C(=O)C1 8.79%
COCCCn1c(SCC(N)=O)nnc1-c1ccccc1 2.76%
C=CCN1C(=O)/C(=C/c2ccsc2)SC1=S 21.3%
COc1ccc(CN(CC(=O)NC2CCCC2)C(=O)c2onc(C(N)=O)c2N)cc1 30.2%
COc1cccc(CN2C(=O)CN(C3CCCCC3)C(=O)C2c2ccc(F)cc2)c1 (centres undefined) 1.82%
CC1=CC(C)(C)Nc2ccc(OC(=O)CN3C(=O)c4ccccc4C3=O)cc21 19.2%
Cc1ccc(OC(=O)c2cccnc2)cc1 -1.57%
CC1=CC(C)(C)Nc2ccc(OC(=O)c3ccco3)cc21 16.4%
CC1=CC(C)(C)Nc2ccc(OC(=O)CCN3C(=O)c4ccccc4C3=O)cc21 3.55%
CC(Oc1ccccc1F)C(=O)/C=C/N(C)C (centres undefined) 5.44%
O=C(Nc1ccc(Oc2ccccc2)nc1)C1CCCCN1Cc1ccco1 (centres undefined) 9.99%
O=C(Nc1cccnc1)c1ccc(S(=O)(=O)c2ccccc2)cc1 -0.77%
O=C(NCc1ccccc1)C(=O)NCC1OCCCN1S(=O)(=O)c1cccs1 (centres undefined) -3.27%
NC(=O)Nn1c(CCC(=O)O)ccc1-c1ccc(Cl)cc1 3.68%
NC(=O)Nn1c(CCC(=O)O)ccc1-c1ccc(F)cc1 4.46%
Cc1nc(-c2cc(C#N)c(Sc3cccc(C(F)(F)F)c3)nc2C)cs1 -11.1%
